PLK1 PBD inh = blocks phosphopeptide binding to human PLK1 polo-box domain. Plk1 PBD binding of FITC phosphopeptide, fluorescence polarization. Potency, µM, actives largely listed as inhibitors. P53350. hit rate 2.8% among 360,000. AID 720504; further: series mostly up to about 57 µM; nearly all actives have a fitted effect of over 65% in size
USP1-UAF1 inh = blocks the human USP1/UAF1 deubiquitinase complex | recombinant USP1/UAF1, Ub-Rhodamine cleavage fluorescence | Potency, µM (top dose mostly 57.1 µM), most hits filed as inhibitors | hit rate 0.23% among 390,000 | AID 743255; further: nearly all actives have a fitted effect of over 60% in size
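High-throughput fluorogenic screen: 1nM USP1/UAF1 complex, Ub-Rho substrate 150nM final, 50mM HEPES pH 7.8 with 0.5mM EDTA, 0.1 mg/ml BSA, 1mM TCEP and 0.01% Tween-20.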
PTAP TSG101 blk = blocks PTAP/TSG101 interaction to inhibit HIV-1 budding. Q99816. Fluorescence polarization, FITC-PTAP peptide / Tsg101 binding. Potency, µM (doses to about 115 µM), hits mostly inhibitors. 340,000 tested, under 10 active. AID 493005; active means well fitted inhibition curve with a large enough effect in the main read-out, with a control signal flat, not every such curve was filed as active; inconclusive means small, poorly fitted or top-dose-only effect, or effect the other way, or a change in a side signal; inactive means no such curve, though single readings can be large or run the other way
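Compounds were pin-transferred onto Tsg101 binding domain (10 uM final) in HEPES pH 7.5 buffer, then FITC-PTAP peptide was added at 50 nM final. After 20 min at RT, polarization reported peptide displacement across a qHTS concentration series.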
VDR inh = inhibitors of human vitamin D receptor; VDR-SRC2-3 peptide fluorescence polarization, 2 h; Potency, µM, usual class: inhibitors; hit rate 0.93% among 400,000; AID 504847
Target sequence (P11473 whole entry, looked up): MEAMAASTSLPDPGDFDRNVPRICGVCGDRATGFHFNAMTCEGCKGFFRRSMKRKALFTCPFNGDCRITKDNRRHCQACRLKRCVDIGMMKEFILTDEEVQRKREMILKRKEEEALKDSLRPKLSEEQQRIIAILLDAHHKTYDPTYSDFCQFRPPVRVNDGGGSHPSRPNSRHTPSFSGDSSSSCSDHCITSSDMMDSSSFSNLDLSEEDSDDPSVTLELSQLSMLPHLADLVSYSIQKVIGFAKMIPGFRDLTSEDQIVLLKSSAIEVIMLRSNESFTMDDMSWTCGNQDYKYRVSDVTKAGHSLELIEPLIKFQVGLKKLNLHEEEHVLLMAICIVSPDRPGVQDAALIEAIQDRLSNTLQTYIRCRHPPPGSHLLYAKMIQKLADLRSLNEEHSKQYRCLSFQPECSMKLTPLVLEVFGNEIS
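Two reagent solutions held at 4 deg C in the dark were dispensed, compounds pinned at 23 nl, and the mixture incubated 2 h at room temperature. Read-out: fluorescence polarization of VDR–SRC2-3 peptide binding.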
GCN5L2 inh = blocks human GCN5L2 histone acetyltransferase | Q92830 | GCN5L2 HAT assay, ThioGlo1 CoA-SH fluorescence | Potency, µM (top dose mostly 58.9 µM), most hits filed as inhibitors | hit rate 0.21% among 390,000
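GCN5L2 (20 nM) in 50mM HEPES pH 7.5, 0.1mM EDTA, 0.01% Tween-20 preincubated 15 min with compounds at room temperature. Reaction started with H3(1-25) 75uM, acetyl-CoA 70uM, ThioGlo1 50uM; CoA-thiol fluorescence (Ex340/Em540) read at 0 and 20 min.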
A number is an active result; 0 = inactive; ? = inconclusive; - = not tested or not shown. Shown are actives, neighbours in structure and some others; about 3% of the full set was active somewhere. Unless noted, the call rests on the fitted dose curve; in most records, active means well fitted curve in the direction sought with a large enough effect; inconclusive means small, poorly fitted or top-dose-only effect, or another doubt; inactive means no such curve, though single readings can be large; an effect the other way counts as inactive or inconclusive.

SMILES	PLK1 PBD inh	USP1-UAF1 inh	PTAP TSG101 blk	VDR inh	GCN5L2 inh
Cc1cccc(-n2c(C)cc(/C=C3\C(=N)N4N=C(CC(C)C)SC4=NC3=O)c2C)c1	0	0	0	0	0
Cc1ccc(C(=O)NNC(=O)CSc2nc(N)cc(N)n2)cc1	26.7µM	0	0	0	0
O=C1C=CC(=Nc2cccc3c2C(=O)c2ccccc2-3)O1	0	?	0	?	-
Nc1ccccc1SSc1ccccc1N	0.6µM	?	0	10µM	?
O=C(COc1cccnc1[N+](=O)[O-])c1ccc(Cl)s1	15µM	0	0	50µM	?
CCn1c(=S)[nH]c2ccccc21	0	0	0	0	0
S=C(c1cn(Cc2ccc(Br)cc2)c2ccccc12)N1CCOCC1	30µM	0	0	?	0
COc1ccc(/C=C/c2ccc(=O)n(Cc3ccccc3)n2)cc1	12µM	0	0	?	0
COc1cccc(C(c2c(C)[nH]n(-c3ccccc3)c2=O)c2c(C)[nH]n(-c3ccccc3)c2=O)c1O	21µM	0	0	?	0
O=[N+]([O-])c1ccc(S(=O)Cc2ccccc2)c([N+](=O)[O-])c1 (stereo unspecified)	0.75µM	0	0	?	-
Cc1c(Cl)cccc1NC(=O)CSc1ncc(S(=O)(=O)c2ccc(C(C)C)cc2)c(=O)[nH]1	-	0	-	0	?
CCN(CC)C(=O)c1cc(Cl)ccn1	12µM	0	0	0	0
O=S(=O)(c1ccccc1)c1cc(O)ccc1O	0	0	0	0	0
Cc1ccc[n+](-c2nc([O-])sc2C=O)c1	13µM	28µM	?	0	0
COc1ccc(NC(=O)CSc2nncn3c2cc2occc23)c(OC)c1	-	0	-	0	0
CCCCN1CCc2c([nH]c3c(C)cccc23)C1=O	3.4µM	0	0	14µM	0
COC(=O)c1ccc(N2CCN(C)CC2)c(NC(=O)c2cccs2)c1	0	0	0	0	0
Cn1c(=O)c(-c2cccc(Cl)c2)nc2cncnc21	-	-	-	0	0
COc1ccc(CCNC(=O)C2CC(=O)N(c3ccc(C)cc3)C2)cc1OC (stereo unspecified)	0	0	0	0	0
Nc1nc(N)c2[nH]c(=S)[nH]c2n1	23.8µM	?	0	0	-
Cn1c(CNC(=O)C(Cc2ccccc2)NC(=O)c2cccc(F)c2)cc(=O)n(C)c1=O (stereo unspecified)	27µM	0	0	0	0
COc1ccc(C2NC(=O)N(C)C3=C2C(=O)N(c2cccc(Cl)c2)C3)cc1 (stereo unspecified)	-	0	-	0	0
CCN(CC)S(=O)(=O)c1ccc2[nH]c(=O)cc(C(=O)Nc3cccc(C(C)=O)c3)c2c1	0	0	0	0	0
CC(C)CN1CC[C@@]2(CCCN(C(=O)c3ccco3)C2)C1	-	-	-	?	0
CCc1c(C(=O)Nc2ccccc2)c(C)[nH]c(=S)c1C#N	21µM	0	0	0	0
SMILES	PLK1 PBD inh	USP1-UAF1 inh	PTAP TSG101 blk	VDR inh	GCN5L2 inh
CCOC(=O)c1cc(-c2ccccc2)sc1NC(=O)CC	21µM	0	0	?	0
CCOC(=O)/C(=N\Nc1cc(Cl)ccc1Cl)N1CCOCC1	0	0	0	0	0
c1cc(SSc2ccncc2)ccn1	1.9µM	0	0	32µM	?
COCCNC(=O)CCn1c(=O)[nH]c2cc(OC)c(OC)cc2c1=O	-	0	-	0	0
CC(C)N(C(=O)Cn1cc(S(=O)(=O)Cc2ccc(Br)cc2)c2ccccc21)C(C)C	-	0	-	0	0
Cc1cccc(N2C(S)=C(C#N)C(=O)NC23CCCCC3)c1	0	0	0	45µM	0
CCCCC(=O)N1C/C=C\C(c2ccc(OC)cc2)N(Cc2ccc(F)cc2)C(=O)C1Cc1ccccc1 (stereo unspecified)	-	-	-	0	-
O=C(Nc1ccc(F)cc1)N1CCc2ccccc2C1	21µM	0	0	0	0
O=C(Nc1ccc(-c2nc3ccccc3[nH]2)cc1)c1ccccc1NS(=O)(=O)c1ccc(F)cc1	27µM	0	0	0	0
COC(=O)c1ccccc1NC(=O)CCCn1c(=O)c2cccn2c2cccnc21	-	0	-	0	0
c1ccc(Sc2ccncc2)cc1	?	0	-	-	-
Cc1sc(NC(=O)C2c3ccccc3Oc3ccccc32)c(C(=O)OC(C)C)c1C	-	0	-	0	0
c1ccc(CCc2nn3c(Cn4nnc5ccccc54)nnc3s2)cc1	13µM	0	0	?	0
CC(=O)c1cnc2nc(SCc3ccc(C)cc3)nn2c1C	24µM	0	0	?	0
O=C(Nc1ccccc1C(=O)N1CCCCC1)NC1CCCCC1	21µM	0	0	0	0
CCOc1ccc(C(=O)/C=C/c2cc(OC)c(OC)c(OC)c2)cc1	0	0	0	?	0
COc1cccc(OCc2cc(C(=O)NC(C)c3cnn(C)c3C)no2)c1 (stereo unspecified)	0	0	0	0	0
Cc1onc(C(=O)Nc2ccccc2C(F)(F)F)c1[N+](=O)[O-]	0	0	0	0	0
C=CCOn1c(=O)c(-c2cc3ccccc3o2)[n+]([O-])c2ccccc21	30µM	?	?	0	0
NC(=S)NN=C1c2ccccc2-c2c(F)c(F)c(F)c(F)c21	8.4µM	0	0	79µM	-
COc1ccc(-c2cc(=O)c3ccccc3o2)cc1OC	-	-	-	0	35µM
CC(=O)Nc1ccc(Sc2ccc([N+](=O)[O-])o2)cc1	21µM	?	0	?	-
Cc1ccc(NC(=O)Cn2c(=S)[nH]c3ccccc32)cc1	23.8µM	0	0	0	0
CC(C)(C)Cc1nnc(NC(=O)Cc2cccs2)s1	19µM	0	0	0	0
C[C@@H]1CN([C@H](C)CO)S(=O)(=O)c2ccc(Br)cc2O[C@@H]1CN(C)Cc1ccc(C(=O)O)cc1	0	0	-	-	-
SMILES	PLK1 PBD inh	USP1-UAF1 inh	PTAP TSG101 blk	VDR inh	GCN5L2 inh
O=C(O)[C@H](CC(=O)N1C[C@H]2CCCC[C@H]2C1)Cc1ccccc1	-	-	-	0	0
CCN1CCN(C(=S)c2ccc(Cl)c(Cl)c2)CC1	11µM	0	0	?	0
O=C(Cn1nc(Cl)nc1Cl)c1ccc2c(c1)OCCO2	12µM	0	0	0	0
Cc1ccc(NC(=O)/C=C/c2ccco2)cc1F	-	0	-	0	0
COc1ccc(C2CC(c3ccco3)n3ncnc3N2)cc1 (stereo unspecified)	?	0	0	?	0
CCOC(=O)Cc1csc(N/N=C\c2cccc(Br)c2)n1	24µM	0	0	?	?
CCOc1ccc(C(=O)Nc2nc(-c3ccc(Br)cc3)ns2)cc1	-	0	-	0	0
NS(=O)(=O)c1ccc(N2C(=O)C3CC=CCC3C2=O)cc1 (stereo unspecified)	0	0	0	0	0
O=C(O)C1CCCCC1C(=O)NC1C2CC3CC(C2)CC1C3 (stereo unspecified)	0	0	0	0	0

Source: PubChem BioAssay
